# Assay results as given in ChEMBL document CHEMBL3988442, “University of Dundee, Small-Polar-MMV Screening Library” (2021).
# Target: T1, Methionyl-tRNA synthetase, putative (Leishmania donovani (strain BPK282A1)) (UniProt E9BF75)
# T1 sequence (whole entry): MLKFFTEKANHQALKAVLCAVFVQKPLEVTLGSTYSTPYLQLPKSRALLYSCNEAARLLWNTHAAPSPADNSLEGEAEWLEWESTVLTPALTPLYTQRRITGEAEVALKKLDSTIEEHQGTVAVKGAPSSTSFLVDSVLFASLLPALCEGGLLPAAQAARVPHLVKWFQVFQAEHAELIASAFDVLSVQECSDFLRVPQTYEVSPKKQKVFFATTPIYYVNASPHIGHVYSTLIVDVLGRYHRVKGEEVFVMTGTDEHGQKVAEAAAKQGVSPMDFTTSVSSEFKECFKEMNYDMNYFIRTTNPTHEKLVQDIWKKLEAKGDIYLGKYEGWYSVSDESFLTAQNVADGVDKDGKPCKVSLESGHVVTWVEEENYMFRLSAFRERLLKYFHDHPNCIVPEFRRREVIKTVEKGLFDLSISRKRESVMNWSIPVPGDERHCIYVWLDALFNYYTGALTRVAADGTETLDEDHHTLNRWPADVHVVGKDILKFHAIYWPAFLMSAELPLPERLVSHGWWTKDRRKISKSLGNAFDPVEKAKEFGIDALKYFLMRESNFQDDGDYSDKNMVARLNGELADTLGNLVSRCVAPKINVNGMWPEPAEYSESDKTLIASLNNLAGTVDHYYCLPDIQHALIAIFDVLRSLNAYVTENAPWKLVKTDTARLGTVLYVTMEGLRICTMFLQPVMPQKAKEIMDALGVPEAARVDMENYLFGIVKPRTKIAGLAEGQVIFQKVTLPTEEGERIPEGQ
# Assay: Leishmania donovani Methionine tRNA synthetase (LdMetRS):v7. Dose response assay
# Assay type: functional
# Design: conc 80 nM, time 150 minutes
smiles,measurement,setting,value
CN(CCO)c1nc(Nc2ccc(F)c(F)c2)nc2c1cnn2C,PXC50,"BOTTOM 0.0, HILLSLOPE 0.946216108, MAX_EFFECT 71.34724858, TOP 77.67704584",5.71
same,PXC50,"BOTTOM 6.419914674, HILLSLOPE 1.323004722, MAX_EFFECT 73.51598174, TOP 75.78870148",5.35
same,PXC50,"BOTTOM 11.43918674, HILLSLOPE 1.794336173, MAX_EFFECT 61.32075472, TOP 56.10925087",5.63
CNc1nc(Nc2ccc(F)c(F)c2)nc2c1cnn2C,PXC50,"BOTTOM 0.870209489, HILLSLOPE 0.808254997, MAX_EFFECT 89.4026975, TOP 100.0",5.22
same,PXC50,"BOTTOM 6.300791226, HILLSLOPE 0.864616698, MAX_EFFECT 89.69957082, TOP 97.1703974",5.16
same,PXC50,"BOTTOM -2.296989521, HILLSLOPE 0.747850258, MAX_EFFECT 89.3111639, TOP 97.09484857",5.35
NC1CCOc2c(Cl)cc(Cl)cc21 (stereo not given),PXC50,MAX_EFFECT 4.805491991,< 2.7
same,PXC50,MAX_EFFECT 6.273764259,< 3
same,PXC50,MAX_EFFECT 11.76470588,< 2.7
same,PXC50,MAX_EFFECT 23.54211663,< 3
Cn1ncc2c(NCCO)nc(Nc3ccncc3)nc21,PXC50,MAX_EFFECT 4.449648712,< 4
same,PXC50,MAX_EFFECT 5.518763797,< 4
same,PXC50,MAX_EFFECT -0.37037037,< 4
CS(=O)(=O)N1CCN(c2ccc3ccc(C(=O)NC4CC4)cn23)CC1,PXC50,"BOTTOM 0.676888483, HILLSLOPE 1.632295337, MAX_EFFECT 62.22222222, TOP 67.77025413",4.71
same,PXC50,"BOTTOM 0.960464126, HILLSLOPE 4.237364112, MAX_EFFECT 56.37583893, TOP 52.03393569",4.89
same,PXC50,"BOTTOM 1.708048652, HILLSLOPE 3.091987727, MAX_EFFECT 59.02777778, TOP 55.32905726",4.97
same,PXC50,"BOTTOM 3.037239637, HILLSLOPE 2.011804467, MAX_EFFECT 63.24110672, TOP 62.63598189",4.98
same,PXC50,"BOTTOM -1.02344126, HILLSLOPE 1.263595064, MAX_EFFECT 66.72443674, TOP 100.0",4.26
Cc1nc(Cc2ccc(F)cc2)cc(C2COCCN2)n1 (stereo not given),PXC50,"BOTTOM 2.29407011, HILLSLOPE 1.165905826, MAX_EFFECT 59.72222222, TOP 100.0",4.12
same,PXC50,"BOTTOM 7.218737982, HILLSLOPE 1.406075807, MAX_EFFECT 57.71812081, TOP 100.0",4.05
same,PXC50,MAX_EFFECT 41.7677643,< 4
Cn1ncc2c(Nc3ccc(F)c(F)c3)nc(Nc3ccc(F)c(F)c3)nc21,PXC50,MAX_EFFECT 4.405286344,< 4
same,PXC50,MAX_EFFECT 13.01652893,< 4
same,PXC50,MAX_EFFECT 15.66731141,< 4
COc1ccc(C)cc1CN1CCC(c2cc3ncccc3cn2)CC1,PXC50,"BOTTOM 4.302486836, HILLSLOPE 1.43779927, MAX_EFFECT 88.21490468, TOP 100.0",4.58
same,PXC50,"BOTTOM 8.282667515, HILLSLOPE 1.048150925, MAX_EFFECT 85.90604027, TOP 109.7015184",4.5
same,PXC50,"BOTTOM -10.94583239, HILLSLOPE 1.338598097, MAX_EFFECT 90.27777778, TOP 104.5409309",4.59
COC(=O)CNC(=O)c1cccc(C(=O)N(C)c2ccccc2)c1,PXC50,MAX_EFFECT 1.22591944,< 4
same,PXC50,MAX_EFFECT 1.449275362,< 4
same,PXC50,MAX_EFFECT -3.401360544,< 4
NS(=O)(=O)c1cccnc1Nc1cc(F)cc(C(F)(F)F)c1,PXC50,MAX_EFFECT 3.956834532,< 4
same,PXC50,MAX_EFFECT 8.551068884,< 4
same,PXC50,MAX_EFFECT 8.583690987,< 4
Cn1ncc2c(NCCO)nc(Nc3cccc(OC(F)(F)F)c3)nc21,PXC50,MAX_EFFECT 13.77672209,< 4
same,PXC50,MAX_EFFECT 18.02575107,< 4
same,PXC50,MAX_EFFECT 24.6628131,< 4
CNC(=O)CNc1nc(Nc2ccc(F)c(F)c2)nc2c1cnn2C,PXC50,"BOTTOM -2.014141631, HILLSLOPE 0.719425381, MAX_EFFECT 67.11798839, TOP 100.0",4.45
same,PXC50,"BOTTOM -2.647341189, HILLSLOPE 0.864486673, MAX_EFFECT 64.80686695, TOP 100.0",4.36
same,PXC50,"BOTTOM -5.796593818, HILLSLOPE 0.871793388, MAX_EFFECT 66.50831354, TOP 100.0",4.35
C[C@H](CO)Nc1nc(Nc2ccc(F)c(F)c2)nc2c1cnn2C,PXC50,"BOTTOM 0.704945414, HILLSLOPE 0.848291247, MAX_EFFECT 90.56603774, TOP 99.28027428",5.18
same,PXC50,"BOTTOM -2.01884568, HILLSLOPE 0.856610715, MAX_EFFECT 86.93586698, TOP 98.70470885",5.08
same,PXC50,"BOTTOM -5.653457492, HILLSLOPE 0.743768618, MAX_EFFECT 93.13304721, TOP 109.1674954",5.06
NC(=O)c1cccnc1Nc1cccc(C(F)(F)F)c1,PXC50,MAX_EFFECT 7.210626186,< 4
same,PXC50,MAX_EFFECT 13.42975207,< 4
same,PXC50,MAX_EFFECT 16.74008811,< 4
